# Experimental data from PubChem BioAssay AID2570 (National Center for Advancing Translational Sciences (NCATS), 2010).
# Values joined by “and” are separate entries in the source; they are usually repeats but may differ in a detail not shown here. Equal entries are not always repeated. Records with an inconclusive call do not appear. Active and inactive are the calls of the source. Calls follow the shape of the dose curve; as a rule, active = well fitted curve in the direction sought with a large enough effect; inconclusive = small, poorly fitted or top-dose-only effect, or another doubt; inactive = no such curve, though single readings can be large or run the other way.
# Biological target: Vasopressin V1b receptor (Homo sapiens) (UniProt P47901)
# Sequence (P47901 whole entry, looked up): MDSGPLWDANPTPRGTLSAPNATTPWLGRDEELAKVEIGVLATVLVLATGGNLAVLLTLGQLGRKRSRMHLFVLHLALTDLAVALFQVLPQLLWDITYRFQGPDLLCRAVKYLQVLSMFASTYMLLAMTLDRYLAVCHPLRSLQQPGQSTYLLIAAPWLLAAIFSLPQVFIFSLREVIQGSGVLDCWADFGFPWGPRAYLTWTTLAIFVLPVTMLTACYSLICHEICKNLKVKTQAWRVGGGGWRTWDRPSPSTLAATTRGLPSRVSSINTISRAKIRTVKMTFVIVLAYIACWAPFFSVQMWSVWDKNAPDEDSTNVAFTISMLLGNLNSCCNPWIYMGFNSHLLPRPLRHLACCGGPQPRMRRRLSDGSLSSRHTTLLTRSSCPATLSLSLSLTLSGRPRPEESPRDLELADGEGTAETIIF
# Experiment: Counterscreen Concentration-Response Assay for Antagonists of the Neuropeptide S Receptor: Vasopressin Receptor Calcium Signal Transduction
# Conditions: CHO-AVPR1B, vasopressin-stimulated calcium fluorescence, FDSS
# Source text: NIH Chemical Genomics Center [NCGC] NIH Molecular Libraries Probe Production centers Network [MLPCN] MLPCN Grant: X01-DA026210-01 Assay Submitter (PI): Heilig, Markus Alexander NCGC Assay Overview: Neuropeptide S receptor (NPSR), previously known as GPR154, is a recently de-orphanized G protein coupled receptor. Its endogenous ligand is the 20 amino acids peptide Neuropeptide S (NPS). […] NPS and its receptor are found in various tissues. Specifically they are highly expressed in brain areas that have been implicated in modulation of arousal, stress and anxiety. Central administration of NPS in mice produces an unusual profile of activity by inducing wakefulness and arousal, while at the same time suppressing anxiety. Therefore, NPSR may represent a novel drug target for the treatment of sleep and anxiety disorders. To identify NPSR antagonists, we developed a cell-based assay with transfected NPS receptor. NPS can stimulate the production of cAMP as well as release intracellular calcium in Chinese hamster ovary cells stably expressing NPS receptor. This change in intracellular calcium can be detected using a calcium indicator dye on a calcium imaging plate reader system (FDSS). To validate the specific action of compounds on the NPS receptor, a counterscreen was developed that tests compounds' antagonism of AVPR1B vasopressin receptor stimulation by vasopressin. […] shares 27% identity with the NPS receptor.
# NCGC Assay Protocol Summary: A Chinese hamster ovary (CHO) cell line stably expressing human vasopressin receptor (AVPR1B) was maintained in F-12 Kaighn's media (Invitrogen, Carlsbad, CA, 21127) supplemented with 10 % FBS, 100 units/ml penicillin, 100 ug/ml streptomycin and 250 ug/ml geneticin at 37C, 5% CO2 in a humidified atmosphere. Before the assay, aliquots of cells were frozen and stored at -135C. The assay was performed on a FDSS-7000 kinetic plate reader in 1536-well format. The maximums of kinetic fluorescence responses were converted into text files using the instrument's software data export utility. Data for antagonist response were normalized to the controls for basal activity (DMSO only) and 100% inhibition (no signal). AC50 values were determined from concentration-response data modeled with the standard Hill equation. CHO-V1B 1536-well FDSS assay protocol: (1) Frozen CHO-V1B cells were thaw, washed once with fresh media and resuspended in F-12 Kaighn's media supplemented with 10 % FBS, 100 units/ml penicillin and 100 ug/ml streptomycin. Cells were plated at 3 ul/well (1200 cells) to black, clear-bottom, tissue-culture treated 1536-well plates, and then cultured at 37C, 5 % CO2 for 16 to 30 hours. (2) Add 3 ul of calcium dye (from High Performance PBX Calcium Assay Kit, BD Biosciences). The calcium dye was prepared according to the manufactory's instruction. (3) Incubation at 37C, 5 % CO2 for 60 min. (4) Add 23 nl/well of compound in DMSO solution. The final titration for each compound was between 0.6 nM and 46 uM. (5) Load plates to FDSS-7000. The following steps were performed on FDSS-7000. (6) Record fluorescent background (Ex 480 nm, Em 520-560 nm) for 10 s. (7) Add 2 ul of stimulation reagent (1X HBSS buffer, 0.1% BSA, 60 nM vasopressin). Record antagonist response (Ex 480 nm, Em 520-560 nm) for 180 s. Keywords: MLSMR, MLPCN, NIH Roadmap, qHTS, NCGC, NPS, Neuropeptide S Antagonists
row,SMILES,max response
1,COc1ccc2c(c1)Oc1ncn(CCN3CCOCC3)c(=N)c1C2c1ccc(OC)c(OC)c1 (stereo not given),-21.2% (inactive)
2,COc1ccc(C2c3c(ncn(CCN4CCOCC4)c3=N)Oc3ccc4ccccc4c32)cc1OC (stereo not given),-15.6% (inactive)
3,COc1cccc(C2c3c(ncn(-c4ccc(C(C)(C)C)cc4)c3=N)Oc3ccc4ccccc4c32)c1 (stereo not given),17.5% (inactive)
4,COc1ccc(C2c3c(ncn(CCCc4ccccc4)c3=N)Oc3ccc4ccccc4c32)cc1OC (stereo not given),11.1% (inactive)
5,COc1ccc(C2C3=C(N=CN(CCN4CCOCC4)C3N)Oc3ccccc32)cc1OC (stereo not given),19.6% (inactive)
6,COc1cccc(C2c3c(ncn(CCN4CCOCC4)c3=N)Oc3ccc4ccccc4c32)c1 (stereo not given),-2.37% (inactive)
7,COc1ccc(C2c3c(nc(CCCc4ccccc4)[nH]c3=O)Oc3ccc4ccccc4c32)cc1OC (stereo not given),12% (inactive)
8,O=C(Cc1ccccc1)Nc1ncnc2c1C(c1ccccc1)c1c(ccc3ccccc13)O2 (stereo not given),7.19% (inactive)
9,COc1cccc(C2C(C#N)=C(NC(=O)CCc3ccccc3)Oc3ccc4ccccc4c32)c1 (stereo not given),10.7% (inactive)
10,COc1ccc(C2c3c(N)nc(Cc4ccccc4)nc3Oc3ccc4ccccc4c32)cc1OC (stereo not given),-15.7% (inactive)
11,COc1cccc(C2c3c(ncn(-c4cccc(Br)c4)c3=N)Oc3ccc4ccccc4c32)c1 (stereo not given),-12.3% (inactive)
12,COc1cccc(C2c3c(ncn(-c4ccccc4C#N)c3=N)Oc3ccc4ccccc4c32)c1 (stereo not given),2.63% (inactive)
13,COc1ccc(C2c3c(n(Cc4ccccc4)cnc3=N)Oc3ccc4ccccc4c32)cc1OC (stereo not given),-20.3% (inactive)
14,COc1cccc(C2c3c(ncn(-c4cccc(OC)c4)c3=N)Oc3ccc4ccccc4c32)c1 (stereo not given),-13.6% (inactive)
15,N=c1c2c(ncn1CCN1CCOCC1)Oc1ccc3ccccc3c1C2c1ccccc1 (stereo not given),25.9% (inactive)
16,Cc1c(P(=S)(c2ccccc2)c2ccccc2)c2ccccc2n1CCc1ccccc1,-38.1% (inactive)
17,N=c1c2c(ccn1Cc1ccccc1)Oc1ccc3ccccc3c1C2c1ccccc1 (stereo not given),18.5% (inactive)
18,COc1ccc(C2c3c(ncn(CCc4ccccc4)c3=N)Oc3ccc4ccccc4c32)cc1OC (stereo not given),7.55% (inactive)
19,N=c1c2c(ccn1CCCCc1ccccc1)Oc1ccc3ccccc3c1C2c1ccccc1 (stereo not given),19.5% (inactive)
20,COc1cccc(C2c3c(ncn(-c4ccncc4)c3=N)Oc3ccc4ccccc4c32)c1 (stereo not given),23.2% (inactive)

row,SMILES,max response
1,O=C(CCc1ccccc1)Nc1ncnc2c1C(c1ccccc1)c1c(ccc3ccccc13)O2 (stereo not given),-23% (inactive)
2,COc1cccc(C2c3c(ncn(-c4ccccc4OC)c3=N)Oc3ccc4ccccc4c32)c1 (stereo not given),-19.5% (inactive)
3,Cc1c(P(=S)(c2ccccc2)c2ccccc2)c2ccccc2n1CCCc1ccccc1,8.85% (inactive)
4,N=c1c2c(ccn1-c1ccccc1)Oc1ccc3ccccc3c1C2c1ccccc1 (stereo not given),-28.3% (inactive)
5,COc1cccc(C2c3c(ncn(-c4cccc(C)c4)c3=N)Oc3ccc4ccccc4c32)c1 (stereo not given),-55.3% (inactive)
6,O=C(Nc1ncnc2c1C(c1ccccc1)c1c(ccc3ccccc13)O2)c1ccccc1 (stereo not given),8.3% (inactive)
7,O=C1OC(c2ccccc2)(c2ccccc2)N2CCN(C(=O)NCc3ccc(F)cc3)CC12 (stereo not given),22.2% (inactive) and 17.7% (inactive)
8,CCOC(=O)CCC(=O)Nc1ncnc2c1C(c1ccccc1)c1c(ccc3ccccc13)O2 (stereo not given),-0.278% (inactive)
9,O=C(c1ccccc1)N(C(=O)c1ccccc1)c1ncnc2c1C(c1ccccc1)c1c(ccc3ccccc13)O2 (stereo not given),12.9% (inactive)
10,COc1ccc(-n2cnc3c(c2=N)C(c2cccc(OC)c2)c2c(ccc4ccccc24)O3)cc1 (stereo not given),-14.1% (inactive)
11,COc1ccc(C2c3c(N)nc(CCCc4ccccc4)nc3Oc3ccc4ccccc4c32)cc1OC (stereo not given),-15.9% (inactive)
12,COc1ccc(C2c3c(ncn(Cc4ccccc4)c3=N)Oc3ccc4ccccc4c32)cc1OC (stereo not given),-10.2% (inactive)
13,COc1ccc(C2c3ccc4ccccc4c3Oc3ncn(CCN4CCOCC4)c(=N)c32)cc1OC (stereo not given),-8.9% (inactive)
14,CCOC(=O)c1ccc(-n2cnc3c(c2=N)C(c2cccc(OC)c2)c2c(ccc4ccccc24)O3)cc1 (stereo not given),17.2% (inactive)
15,COc1cccc(C2c3c(ncn(-c4ccc(C)cc4)c3=N)Oc3ccc4ccccc4c32)c1 (stereo not given),-0.274% (inactive)
16,COc1ccc(C2c3ccc(OCc4ccccc4)cc3Oc3ncn(CCN4CCOCC4)c(=N)c32)cc1OC (stereo not given),-15.2% (inactive)
17,Cc1c(P(=S)(c2ccccc2)c2ccccc2)c2ccccc2n1C(=O)Cc1ccccc1,5.72% (inactive)
18,N#CC1=C(NC=NCc2ccccc2)Oc2ccc3ccccc3c2C1c1ccccc1 (stereo not given),-19% (inactive)
19,COc1ccc(C2c3c(nc(CCc4ccccc4)[nH]c3=O)Oc3ccc4ccccc4c32)cc1OC (stereo not given),1.09% (inactive)
20,COc1cccc(C2c3c(ncn(-c4ccc(-c5ccccc5)cc4)c3=N)Oc3ccc4ccccc4c32)c1 (stereo not given),-10.6% (inactive)
